Test in all cases: bioluminescence (viable cell) signal fold change after vs before treatment, normalised to DMSO (ratio); higher = more tumour cell growth / less inhibition
Conditions in all cases: 10 µM; treatment time 6 days

The test system of assay [1] is LEGO organoid PT (PTEN-/-; TP53-/-). On the procedure:
(§1)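 Luc2-labelled iPSC-derived glioblastoma-like organoids (LEGOs, genotypes PT = PTEN-/-;TP53-/-, PTCC = plus CDKN2A/B-/-, PTN = plus NF1-/-) were treated with 10 uM drug for 6 days (applied every other day) at 37 C. Bioluminescence imaging was done before treatment and 2 days after the last dose. BLI signals were normalised to the DMSO control on the same day and then to the pre-treatment signal (N=3).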

For assay [2], the system named is LEGO organoid PTCC (PTEN-/-; TP53-/-; CDKN2A-/-; CDKN2B-/-). How it is done: as §1
In assay [3] the test system is LEGO organoid PTN (PTEN-/-; TP53-/-; NF1-/-). How it is done:
as §1

Structures are written as SMILES.

In the case of `CNCCC(Oc1ccc(C(F)(F)F)cc1)c1ccccc1.Cl` (stereo not drawn) [Fluoxetine hydrochloride], the figures for the bioluminescence in assay [1], in assay [2] and in assay [3] were 0.929, 1.74 and 0.924, respectively.
The matching figures for `CC(=O)OCC[N+](C)(C)C.[Cl-]` [Acetylcholine chloride]: 0.981, 1.09 and 1.15.
With `NNC(=O)c1ccncc1` [Isoniazid], the bioluminescence came out at 0.807 in assay [1], 0.847 in assay [2] and 1.06 in assay [3].
Regarding `CN1C(=O)OC(C)(C)C1=O` [Trimethadione], the bioluminescence in assay [1] came to 0.57; in assay [2] it was 1.38; in assay [3] it was 0.909.
The matching figures for `COc1cc(C(C)=O)ccc1OCCCN1CCC(c2noc3cc(F)ccc23)CC1` [Iloperidone]: 1.45, 1.06 and 2.12.
On the same counts, the results for `C/C=C(/C)C(=O)O[C@H]1C(C)=C[C@]23C(=O)[C@@H](C=C(CO)[C@@H](O)[C@]12O)[C@H]1[C@@H](C[C@H]3C)C1(C)C` [Ingenol Mebutate] are 0.841, 1.37 and 2.33.
On to `CN(C)CCc1c[nH]c2ccc(Cn3cncn3)cc12.O=C(O)c1ccccc1` [Rizatriptan benzoate], for which the bioluminescence worked out at 0.898 in assay [1], 1.84 in assay [2] and 0.666 in assay [3].
On the same counts, the results for `CC(=O)NCCCS(=O)(=O)[O-].CC(=O)NCCCS(=O)(=O)[O-].[Ca+2]` [Acamprosate calcium] are 2.61, 0.374 and 1.11.
Regarding `Cl.CN(C)CC\C=C1\c2ccccc2C=Cc2ccccc12` [Cyclobenzaprine hydrochloride], the bioluminescence in assay [1] came out at 0.825; in assay [2], 1.61; in assay [3], 3.73.
As to `CN(C)CCCN1c2ccccc2CCc2ccc(Cl)cc21.Cl` [Clomipramine hydrochloride], the bioluminescence in assay [1] was 0.859; in assay [2], 0.71; in assay [3], 1.5.
On the same counts, the results for `CNCCCN1c2ccccc2CCc2ccccc21.Cl` [Desipramine hydrochloride] are 0.858, 0.744 and 1.22.
Take `N[C@@H]1CONC1=O` [D-Cycloserine]: the bioluminescence in assay [2] was 1.11; in assay [3], 1.69.
For the molecule `C=CC(=O)N1CCC[C@@H](n2nc(-c3ccc(Oc4ccccc4)cc3)c3c(N)ncnc32)C1` [Ibrutinib], the bioluminescence in assay [1] was determined as 0.73; in assay [2], 1.87; in assay [3], 1.26.
`CCN(CC)CCNC(=O)c1c(C)[nH]c(/C=C2\C(=O)Nc3ccc(F)cc32)c1C` [Sunitinib]: the bioluminescence came out at 0.391 in assay [1], 0.536 in assay [2] and 0.687 in assay [3].
On the same counts, the results for `CO/N=C(\C(=O)N[C@@H]1C(=O)N2C(C(=O)[O-])=C(CSc3nc(=O)c([O-])nn3C)CS[C@H]12)c1csc(N)n1.CO/N=C(\C(=O)N[C@@H]1C(=O)N2C(C(=O)[O-])=C(CSc3nc(=O)c([O-])nn3C)CS[C@H]12)c1csc(N)n1.O.O.O.O.O.O.O.[Na+].[Na+].[Na+].[Na+]` [Ceftriaxone sodium] are 0.964, 1.62 and 2.01.
Consider `CCC1(C)CC(=O)NC1=O` (stereo not drawn) [Ethosuximide], for which the values for the bioluminescence in assay [1], in assay [2] and in assay [3] were 0.871, 0.668 and 0.778, respectively.
Take `NC(=O)c1cnccn1` [Pyrazinamide]: the bioluminescence came out at 1.24 in assay [2] and 1.72 in assay [3].
As to `CCOC(=O)OC(C)OC(=O)[C@@H]1N2C(=O)[C@@H](NC(=O)[C@H](N)c3ccccc3)[C@H]2SC1(C)C.Cl` (stereo partly drawn) [Bacampicillin hydrochloride], the figures for the bioluminescence in assay [1], in assay [2] and in assay [3] were 0.788, 1.35 and 3.29, respectively.
The matching figures for `Cl.N=C(N)NC(=O)Cc1c(Cl)cccc1Cl` [Guanfacine hydrochloride]: 1.1, 1.24 and 0.496.
On the same counts, the results for `C[C@@H](O[C@H]1OCCN(Cc2nc(=O)[nH][nH]2)[C@H]1c1ccc(F)cc1)c1cc(C(F)(F)F)cc(C(F)(F)F)c1` [Aprepitant] are 0.86, 0.644 and 1.21.
Consider `Cn1c(=O)c2[nH]cnc2n(C)c1=O` [Theophylline], for which the figures for the bioluminescence in assay [1], in assay [2] and in assay [3] were 0.849, 1.2 and 2.42, respectively.
For the molecule `CN1CCN2c3ncccc3Cc3ccccc3C2C1` (stereo not drawn) [Mirtazapine], the figures for the bioluminescence in assay [1], in assay [2] and in assay [3] were 1.1, 1.47 and 0.789, respectively.
Turning to `CC[C@]1(O)C[C@H]2C[N@](CCc3c([nH]c4ccccc34)[C@@](C(=O)OC)(c3cc4c(cc3OC)N(C=O)[C@H]3[C@@](O)(C(=O)OC)[C@H](OC(C)=O)[C@]5(CC)C=CCN6CC[C@]43[C@@H]65)C2)C1.O=S(=O)(O)O` [Vincristine sulfate], the figures for the bioluminescence in assay [1], in assay [2] and in assay [3] were 0.224, 2.47 and 0.8, respectively.
For the molecule `CCCCCOC(=O)Nc1nc(=O)n([C@@H]2O[C@H](C)[C@@H](O)[C@H]2O)cc1F` [Capecitabine], the bioluminescence in assay [1] came out at 2.21; in assay [2] it was 1.71; in assay [3], 6.04.
On the same counts, the results for `CC(C)c1c(C(=O)Nc2ccccc2)c(-c2ccccc2)c(-c2ccc(F)cc2)n1CC[C@@H](O)C[C@@H](O)CC(=O)[O-].CC(C)c1c(C(=O)Nc2ccccc2)c(-c2ccccc2)c(-c2ccc(F)cc2)n1CC[C@@H](O)C[C@@H](O)CC(=O)[O-].[Ca+2]` [Atorvastatin Calcium] are 1.09, 0.222 and 0.0875.

The values are drawn from the supplement of paper PMC10811239.
